HTR2A ag: mouse HTR2A agonism via beta-arrestin recruitment; P35363; CHO-K1 mHTR2A beta-arrestin complementation, luminescence; percent of 30 µM serotonin response; 360,000 compounds, 0.66% hits; activation, % at 7.6 µM;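 active = activation above a run cutoff, the mean activation of all tested compounds plus 3 SD, cut at about 14% in these data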
ANO1 block: mouse TMEM16A channel inhibition, primary screen. 310,000 compounds, 1.2% hits. HEK293 TMEM16A/YFP iodide influx fluorescence, ionomycin. Q8BHY3. AID 588511. normalized B-score (activity score, 25-100; higher = stronger inhibition) at 10 µM;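 active = ratio plate-corrected score three or more library SD toward inhibition, starting fluorescence score within five deviations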;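 note: score derived from kinetic fluorescence span divided by baseline fluorescence per well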
ANO1 activ: activates or potentiates the mouse TMEM16A chloride channel. HEK293 TMEM16A/YFP-H148Q/I152L, iodide quench fluorescence; hits give low values. Q8BHY3. AID 623877. B-score at 10 µM. 340,000 compounds, 0.3% hits;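 active = fluorescence-ratio B-score plate-corrected deviation score at least 3 library SD below zero, with starting fluorescence score within 5 deviations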;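 note: channel opened by trigger with iodide after compound preincubation; score built on the fluorescence ratio of max minus min over baseline; more negative score means more quench and so TMEM16A activation or potentiation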
NOD2 RIPK2 PPI: blocks binding of human NOD2 to RIPK2; O43353; 360,000 compounds, 0.38% hits; CHO BLA complementation NOD2-RIPK2, CCF4 ratio; inhibition, % at 4.98 µM; in the data active = inhibition above about 21%
TLR4 MyD88 comp: inhibitors of human TLR4-MyD88 binding. O00206+Q99836. HeLa CL3-4 TLR4/MyD88 BLA complementation, FRET ratio. inhibition, % at 8.4 µM. 200,000 compounds, 0.18% hits; in the data active = inhibition above about 25%
Target sequence (O00206 whole entry, looked up): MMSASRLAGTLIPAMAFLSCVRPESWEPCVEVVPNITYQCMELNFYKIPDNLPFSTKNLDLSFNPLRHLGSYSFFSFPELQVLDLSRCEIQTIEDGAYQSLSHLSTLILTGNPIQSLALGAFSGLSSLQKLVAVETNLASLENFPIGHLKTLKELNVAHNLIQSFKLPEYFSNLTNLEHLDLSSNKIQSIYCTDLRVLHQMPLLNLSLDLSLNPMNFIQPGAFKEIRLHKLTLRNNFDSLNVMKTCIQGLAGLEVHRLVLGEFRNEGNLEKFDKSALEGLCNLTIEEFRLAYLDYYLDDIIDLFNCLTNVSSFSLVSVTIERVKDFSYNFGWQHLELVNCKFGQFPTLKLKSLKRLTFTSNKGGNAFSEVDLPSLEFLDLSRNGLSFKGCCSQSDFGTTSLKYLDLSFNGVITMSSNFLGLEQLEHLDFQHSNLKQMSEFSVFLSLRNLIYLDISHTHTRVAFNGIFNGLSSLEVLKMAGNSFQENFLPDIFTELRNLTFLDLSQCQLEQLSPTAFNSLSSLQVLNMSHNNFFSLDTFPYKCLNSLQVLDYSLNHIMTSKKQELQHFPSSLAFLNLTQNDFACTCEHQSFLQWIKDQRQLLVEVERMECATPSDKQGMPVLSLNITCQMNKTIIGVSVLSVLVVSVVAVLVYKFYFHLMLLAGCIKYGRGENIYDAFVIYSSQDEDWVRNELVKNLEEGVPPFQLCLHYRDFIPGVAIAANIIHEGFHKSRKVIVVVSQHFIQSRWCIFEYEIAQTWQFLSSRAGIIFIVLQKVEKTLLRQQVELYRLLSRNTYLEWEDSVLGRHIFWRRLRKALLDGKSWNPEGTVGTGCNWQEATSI
Target sequence (Q99836 whole entry, looked up): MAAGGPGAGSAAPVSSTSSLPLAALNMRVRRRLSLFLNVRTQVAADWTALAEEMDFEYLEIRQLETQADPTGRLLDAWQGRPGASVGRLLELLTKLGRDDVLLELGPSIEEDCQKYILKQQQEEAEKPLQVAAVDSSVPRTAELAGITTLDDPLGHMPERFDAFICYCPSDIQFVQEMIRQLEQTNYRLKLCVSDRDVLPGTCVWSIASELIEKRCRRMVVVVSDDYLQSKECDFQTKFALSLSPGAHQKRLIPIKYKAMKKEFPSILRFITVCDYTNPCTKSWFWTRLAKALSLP
TLR9-MyD88 block: blocks human TLR9 binding to MyD88; inhibition, % at 4.98 µM; 340,000 compounds, 0.21% hits; AID 504734; CHO BLA complementation TLR9-MyD88, CCF4 FRET ratio; Q9NR96+Q99836;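 active = inhibition above the mean over all tested compounds plus 3 SD, cut at about 21% in these data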
OPRM1 ag: activates human mu opioid receptor in HTR2A counterscreen; 2,300 compounds, 5.3% hits; activation, % at 9.3 µM; shares compounds with HTR2A ag; U2OS OPRM1 beta-arrestin PathHunter, luminescence; DMSO 0%, DAMGO 9.3 µM 100%;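 active = mean activation above the mean of DMSO-only wells plus 3 SD, cut at about 0.5% in these data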
m5-HT2A ag conf: mouse HTR2A agonism confirmed; shares compounds with HTR2A ag; CHO-K1 PathHunter beta-arrestin recruitment, luminescence; DMSO 0%, 30 µM serotonin 100%; activation, % at 7.6 µM; 2,300 compounds, 19% hits;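 active = mean activation across triplicates above the hit threshold derived in the original primary screen, cut at about 15% in these data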
Large screens that a line does not name were inactive (follow-up assays come after a bar, where shown). A selection: hits, their analogues and other compounds. The true share with any hit is near 2.4%.

COc1ccc(NC(=O)C2CCCN(S(=O)(=O)c3cccc4cccnc34)C2)c(OC)c1 (configuration not stated)	none
C/C(=N/NS(=O)(=O)c1ccc(Cl)cc1)c1ccc2c(c1)OCO2	none (no result: TLR4 MyD88 comp)
CCCCC1(C)OC(=O)C(=Cc2c[nH]c3ccccc23)C(=O)O1 (configuration not stated)	none
CC(=O)N1CCC(N2CCN(c3ccccc3F)CC2)CC1	HTR2A ag 26 | OPRM1 ag inactive | m5-HT2A ag conf 64
Cc1cc(C)nc(NN=C2CCCC2)n1	none
COc1ccc(-c2c(-c3cc(OC)cc(OC)c3)n(C)c3ccc(-c4ccc5[nH]ccc5c4)cc23)cc1	HTR2A ag 21.7 (no result: ANO1 block, TLR4 MyD88 comp) | OPRM1 ag inactive | m5-HT2A ag conf inactive
CSc1ncccc1C(=O)N1CCCC(N2CCN(c3ccccc3C)CC2)C1 (configuration not stated)	none (no result: ANO1 block, ANO1 activ, TLR4 MyD88 comp)
Cc1ccc(SCC(=O)NC(=O)NC(C)C)c(C)c1	HTR2A ag 15.8 | OPRM1 ag inactive | m5-HT2A ag conf inactive
Cc1ccc(S(=O)(=O)Nc2ccc3c4c(cccc24)CC3)c(C)c1	none
Nc1c(C(=O)Nc2cccc(F)c2)nnn1-c1ccc2c(c1)OCCO2	HTR2A ag 15 (no result: TLR4 MyD88 comp) | OPRM1 ag inactive | m5-HT2A ag conf inactive
COc1ccc(CNC(=O)C2CCC(CNS(=O)(=O)c3cccc4cccnc34)CC2)cc1 (configuration not stated)	none (no result: TLR4 MyD88 comp)
Cc1cc(NC(=O)c2cccc(S(=O)(=O)N3CCCCC3)c2)no1	HTR2A ag 18 (no result: TLR4 MyD88 comp) | OPRM1 ag inactive | m5-HT2A ag conf inactive
COc1ccc(Nc2nnc(-c3ccc(O)cc3)c3ccccc23)cc1	HTR2A ag 30 | OPRM1 ag inactive | m5-HT2A ag conf inactive
CCc1noc(C)c1C(=O)Nc1cc(Cl)ccc1-n1cncn1	none (no result: TLR4 MyD88 comp)
O=C(CSc1nnc(Cc2cc(=O)[nH]c(=O)[nH]2)n1-c1ccccc1)N1CCCc2ccccc21	HTR2A ag 16 | OPRM1 ag inactive | m5-HT2A ag conf inactive
Cc1ccc([C@H]2N[C@]3(CCCN(Cc4ccc(Br)cc4)C3=O)[C@H]3C(=O)N(Cc4ccccc4)C(=O)[C@@H]23)cc1	none (no result: ANO1 block, ANO1 activ, TLR4 MyD88 comp)
COc1ccccc1C(=O)Nc1ccc(Cc2ccncc2)cc1	none
O=C(CSc1n[nH]c(=O)n1C1CC1)NCc1ccccc1	HTR2A ag 15 (no result: TLR4 MyD88 comp) | OPRM1 ag inactive | m5-HT2A ag conf inactive
O=C(OCc1cccc(F)c1)c1ccc2c(=O)n3c(nc2c1)CCC3	HTR2A ag 18 (no result: TLR4 MyD88 comp) | OPRM1 ag inactive | m5-HT2A ag conf inactive
COC(=O)CCCn1cc(CN(C)C2CN(Cc3cn(CCCC(=O)OC)nn3)S(=O)(=O)C2)nn1 (configuration not stated)	none (no result: ANO1 block, ANO1 activ, TLR4 MyD88 comp, TLR9-MyD88 block)
Nc1ncnc(N2CCOCC2)c1N	none
C[C@H](NC(=O)c1[nH]cnc1C(=O)Nc1ccc(CNC(=O)OC(C)(C)C)cc1)C(=O)OC(C)(C)C	HTR2A ag 19 (no result: TLR4 MyD88 comp) | OPRM1 ag inactive | m5-HT2A ag conf inactive
CCOc1ccc(C2/C(=C(/O)c3ccc(S(=O)(=O)N4CCCCC4)cc3)C(=O)C(=O)N2CCCOC)cc1OC (configuration not stated)	none (no result: TLR4 MyD88 comp)
CCCCC(=O)Nc1cc2nn(-c3ccc(OC)cc3)nc2cc1C	HTR2A ag 15 | OPRM1 ag inactive | m5-HT2A ag conf inactive
O=C(Nc1nc2ccccc2s1)c1ccc(N2CCCCC2)c([N+](=O)[O-])c1	HTR2A ag 49 | OPRM1 ag inactive | m5-HT2A ag conf 18
COc1ccc(S(=O)(=O)NCc2csc(-c3cccnc3)n2)cc1	HTR2A ag 17 | OPRM1 ag inactive | m5-HT2A ag conf inactive
CCOc1ccc(-c2c[n+](=O)c3c(n2[O-])CCCC3)c(OCC)c1	none
CCN1C(=O)C(=O)N(CC(=O)Nc2cccc(C(F)(F)F)c2)C1=O	HTR2A ag 44 (no result: ANO1 block, TLR4 MyD88 comp) | OPRM1 ag inactive | m5-HT2A ag conf inactive
Cc1ccc(-c2nnc(Nc3ccc4c(c3)OCO4)c3ccccc23)cc1S(N)(=O)=O	HTR2A ag 15 | OPRM1 ag inactive | m5-HT2A ag conf inactive
CCc1ccccc1NC(=O)c1ccccc1N1C(=O)C2C3C=CC(C3)C2C1=O (configuration not stated)	HTR2A ag 16 (no result: TLR4 MyD88 comp) | OPRM1 ag inactive | m5-HT2A ag conf inactive
CCCn1nc(C(=O)N2CCN(c3ccccn3)CC2)c2ccccc2c1=O	none (no result: ANO1 block, TLR4 MyD88 comp)
CC(=O)c1c(C)[nH]c(C(=O)OCCOc2ccccc2)c1C	none
CC(C)(C)c1ccc(S(=O)(=O)N2CCC(CO)(CC3CCCCO3)CC2)cc1 (configuration not stated)	none
COc1ccc(CN2CCN(CC(O)Cn3c4ccccc4c4ccccc43)CC2)cc1 (configuration not stated)	HTR2A ag 19 | OPRM1 ag 1.1 | m5-HT2A ag conf inactive
CCc1nc(SCC(=O)OC)c2c3c(sc2n1)COC(C)(C)C3	none (no result: TLR4 MyD88 comp)
CCCc1cc(C(=O)NC(C)C2CCCO2)cs1 (configuration not stated)	none (no result: TLR4 MyD88 comp)
Cc1nnc(SCc2cc(=O)[nH]c(=S)[nH]2)s1	HTR2A ag 16 | OPRM1 ag inactive | m5-HT2A ag conf inactive
Cc1ccc(S(=O)(=O)NCCN(CCNS(=O)(=O)c2ccc(C)cc2)S(C)(=O)=O)cc1	HTR2A ag 24 | OPRM1 ag inactive | m5-HT2A ag conf inactive
COc1ccc(NC(=O)N2CCCC2C(=O)Nc2ccccc2)cc1 (configuration not stated)	none
COC(=O)c1cc(OC)c(OC)cc1NC(=O)CSCc1c(C)noc1C	HTR2A ag 16 (no result: ANO1 block, TLR4 MyD88 comp) | OPRM1 ag inactive | m5-HT2A ag conf inactive
C=CCN(CC=C)CCOc1cccc2ccccc12	HTR2A ag 14 | OPRM1 ag inactive | m5-HT2A ag conf 23
Cc1ccc(N(C)S(=O)(=O)c2cccc(C(=O)Oc3ccc4c(C)cc(=O)oc4c3)c2)cc1	HTR2A ag 19 | OPRM1 ag inactive | m5-HT2A ag conf inactive
CC1CN(C)C(C)c2c1oc1ccc([N+](=O)[O-])cc21 (configuration not stated)	HTR2A ag 21.5 | OPRM1 ag inactive | m5-HT2A ag conf inactive

Bioassay records as filed in PubChem BioAssay.
